Assay results published in the supplement of paper PMC9254222.
The full ranking holds about 1,100 compounds; the median of “Renilla luciferase signal (cell health) relative to plate median” is about 0.97, and the highest 2% start at about 1.6. Only a selection was taken, and the highest values are over-represented in it overall.

System: HEK293T (UBE3A T485A transfected, BAR Wnt reporter)
Assay: Renilla luciferase signal (cell health) relative to plate median (fold (linear ratio)); higher = higher Renilla signal
Details: 24 h
Procedure, shortened: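 Chemicals at 0.01–100 uM were left on transfected HEK293T cells for 24 h, after a four-hour wait following transfection. The cells held a BAR firefly luciferase Wnt reporter, TK-Renilla and an expression plasmid. Wnt activity, as the firefly/Renilla ratio from a Dual-Glo luciferase readout, and cell health, as raw Renilla, were median-centred within each plate. Results average four biological replicates.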

Row | SMILES | Renilla luciferase signal (concentration: 0.1 uM) | Renilla luciferase signal (concentration: 1 uM) | Renilla luciferase signal (concentration: 10 uM) | Renilla luciferase signal (concentration: 100 uM) | Renilla luciferase signal (concentration: 0.01 uM)
1 | CCc1nc(N)nc(N)c1-c1ccc(Cl)cc1 [Pyrimethamine] | 1.11 | 1.06 | 1.07 | 0.0813 | 
2 | CCOC(=O)CCC(=O)OCC [Diethyl butanedioate] | 0.922 | 0.965 | 0.973 | 1.25 | 
3 | CCCCCCCCCCCCCCCCOS(=O)(=O)[O-].[Na+] [Sodium hexyldecyl sulfate] | 1.11 | 1.05 | 1.11 | 0.434 | 
4 | CC(=O)O[C@]1(C(C)=O)CC[C@H]2[C@@H]3C=C(Cl)C4=CC(=O)[C@@H]5C[C@@H]5[C@]4(C)[C@H]3CC[C@@]21C [Cyproterone acetate] | 1.06 | 0.965 | 0.849 | 0.603 | 
5 | c1ccc2cc3ccccc3cc2c1 [Anthracene] | 1.34 | 1.26 | 0.952 | 0.992 | 
6 | CCCCCOC(=O)COc1cc(N2C(=O)C3=C(CCCC3)C2=O)c(F)cc1Cl [Flumiclorac-pentyl] | 0.9 | 1.01 | 0.974 | 1.62 | 0.938
7 | CC(C)(C)c1cc(O)ccc1O [tert-Butylhydroquinone] | 0.651 | 0.859 | 0.989 | 0.227 | 
8 | CC(C)(O)c1ccc(CNC(=O)c2cccnc2Oc2ccc3nonc3c2)cc1 | 0.961 | 0.975 | 0.999 | 0.124 | 
9 | CNCc1cc(F)ccc1Oc1ccc(Cl)c(Cl)c1 | 0.817 | 0.874 | 0.723 | 0.0625 | 
10 | CCNc1nc(N)nc(Cl)n1 [Deisopropylatrazine] | 0.991 | 0.951 | 0.879 | 0.243 | 0.898
11 | N[C@@H](Cc1cc(I)c(Oc2ccc(O)c(I)c2)c(I)c1)C(=O)O [3,5,3'-Triiodothyronine] | 0.904 | 1.24 | 2.47 | 2.22 | 
12 | O=C(Nc1ccc(Cl)cc1)Nc1ccc(Cl)c(Cl)c1 [Triclocarban] | 1 | 0.895 | 0.408 | 0.021 | 
13 | COCCOCCOC [Bis(2-methoxyethyl) ether] | 1.08 | 1.3 | 1.34 | 1.31 | 
14 | O=c1[nH]c2cc([N+](=O)[O-])c([N+](=O)[O-])cc2[nH]c1=O | 1.01 | 1.02 | 1.09 | 1.96 | 1.11
15 | [Cl-].[Li+] | 1.03 | 0.97 | 0.953 | 1.14 | 0.945
16 | COC(=O)c1ccc(C(=O)OC)cc1 [Dimethyl terephthalate] | 0.95 | 1.09 | 1.01 | 1.36 | 
17 | O=C(O)CC(O)(CC(=O)O)C(=O)O [Citric acid] | 0.965 | 0.981 | 1.13 | 1.46 | 

Row | SMILES | Renilla luciferase signal (concentration: 0.1 uM) | Renilla luciferase signal (concentration: 1 uM) | Renilla luciferase signal (concentration: 10 uM) | Renilla luciferase signal (concentration: 100 uM) | Renilla luciferase signal (concentration: 0.01 uM)
18 | COC(=O)c1ccccc1O [Methyl salicylate] | 1.22 | 1.13 | 1.23 | 0.53 | 
19 | OC[C@H]1O[C@@H]2O[C@H]3[C@H](O)[C@@H](O)[C@@H](O[C@H]4[C@H](O)[C@@H](O)[C@@H](O[C@H]5[C@H](O)[C@@H](O)[C@@H](O[C@H]6[C@H](O)[C@@H](O)[C@@H](O[C@H]7[C@H](O)[C@@H](O)[C@@H](O[C@H]1[C@H](O)[C@H]2O)O[C@@H]7CO)O[C@@H]6CO)O[C@@H]5CO)O[C@@H]4CO)O[C@@H]3CO [alpha-Cyclodextrin] | 1.12 | 1.05 | 1.05 | 1.77 | 
20 | Cc1oc(-c2ccccc2)nc1CCOc1cccc2c1ccn2CCC(=O)O | 0.873 | 0.846 | 0.748 | 0.478 | 
21 | CCN(CC)C(=O)c1cccc(C)c1 | 0.897 | 0.949 | 0.847 | 1.79 | 0.895
22 | C=CCCCCCCCCCCCC [1-Tetradecene] | 1.14 | 1.17 | 0.992 | 1.23 | 
23 | CCSC(=O)N(CC(C)C)CC(C)C [Butylate] | 1.15 | 1.07 | 1.09 | 1.59 | 1.09
24 | CCN(CC)CCNc1ccc(CNC=O)c2sc3ccc(OC)cc3c(=O)c12 | 0.886 | 0.626 | 0.193 | 0.0173 | 
25 | Cc1ncc(CO)c(CO)c1O [Pyridoxine] | 0.951 | 0.873 | 1 | 1.14 | 
26 | Cc1ncc([C@@H](CCCCCCc2ccc3c(n2)NCCC3)CC(=O)O)cn1 | 0.747 | 0.794 | 0.796 | 0.82 | 
27 | Cc1nc(C)nc(N2C[C@@H](C)N(c3ccnc([C@@H](C)O)n3)[C@@H](C)C2)n1 | 0.951 | 1.05 | 1.15 | 1.28 | 
28 | CN(C)C(=O)C1(N2CCCCC2)CCN(CC[C@@]2(c3ccc(Cl)c(Cl)c3)CN(C(=O)c3ccccc3)CCO2)CC1 | 0.903 | 0.888 | 0.664 | 0.0169 | 
29 | Cn1cnc2c1c(=O)[nH]c(=O)n2C [Theobromine] | 0.97 | 0.856 | 1.15 | 1.22 | 
30 | Cc1ccc(C(C)C)cc1 [p-Cymene] | 1.03 | 0.949 | 1.11 | 1.51 | 
31 | C=CCCCCCCCCC(=O)O [10-Undecenoic acid] | 0.947 | 0.883 | 0.917 | 1.16 | 
32 | O=C(CCCCCCCCc1cccnc1)N1CCC(C=C(c2ccccc2)c2ccccc2)CC1 | 0.898 | 0.875 | 0.939 | 0.0905 | 
33 | Cc1ccc(C)c(O)c1C [2,3,6-Trimethylphenol] | 0.934 | 0.808 | 0.965 | 1.14 | 
34 | [Cl-].[K+] | 0.999 | 1.06 | 1.02 | 1.88 | 1.13
